The source of these data is PubChem BioAssay AID588492 (Sanford-Burnham Center for Chemical Genomics, 2011).

Molecules are shown by their SMILES. Where “and” joins values, the source holds several entries; their conditions need not be identical. Equal entries are not always repeated. About 2,300 (0.64%) of roughly 360,000 compounds were called active.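 How the source made its calls: active means compounds giving at least 50% protection of heart cells from peroxide-induced death in the single-dose screen, raw or plate-pattern-corrected value; inactive means the rest.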 This excerpt belongs to a sample that is enriched for actives.

A short description of this assay: cardioprotection against H2O2-induced cell death, primary screen, uHTS, H9c2 cells, ATPLite luminescence (AID 588492).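 Further: 0% = DMSO wells with peroxide and 100% = DMSO wells without peroxide.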 The following applies: H9c2 cardiomyocytes, H2O2 injury protection, 2 h, at 20 µM, hits give high values. For orientation: In ATP-based viability assays light output follows the ATP content of the culture.
With `COc1ccc2c(c1)c(=Cc1ccc(N(C)C)cc1)c1cc(-c3ccccc3)[n+](C)n12`, the protection from H2O2 cell death was -20% (inactive). The result for `CC(=O)Nc1ccc(-c2cn3cccnc3n2)cc1` reads -2% (inactive). Turning to `O=C(COc1ccccc1O)NC1CCCC1`, the protection from H2O2 cell death is -0.6% (inactive). As for `CCOC(=O)Cn1c(O)c(N=NC(=O)CNC(=O)Cc2ccccc2)c2ccccc21`, the figure is 6.8% (inactive). As for `COc1ccc(N(CC(=O)N/N=C/c2cccc3c2OCCO3)S(=O)(=O)c2ccc(NC(C)=O)cc2)cc1`, the figure is 26.2% (inactive).

Regarding `COc1ccc(-c2cc(NC=O)c3ncc(-c4ccccc4)n3c2)cc1OC`, the protection from H2O2 cell death is 74.5% (active). The result for `Cc1oc(C(N)=O)cc1COc1ccc(C(N)=O)cc1` reads -0.9% (inactive).

For `COc1ccc(CC(=O)N/N=C(\C)c2ccccn2)cc1`, the protection from H2O2 cell death was 89.5% (active). As for `CC(C)C(=O)N1CCN(c2nc(-c3ccccc3)c3c(c2C#N)CC(C)(C)OC3)CC1`, the figure is 15.1% (inactive); as for `O=C(NCC1(N2CCCCC2)CCCCC1)c1cccc(S(=O)(=O)Nc2ccccc2Cl)c1`, 28.2% (inactive). As for `CN=c1scc(-c2cc(OC)ccc2OC)n1/N=C/c1c(C)[nH]c2ccccc12`, the figure is 0.4% (inactive). As for `O=C(CCCCO)c1ccc(O)c(Cl)c1`, the figure is 15.5% (inactive); as for `CCOC(=O)c1nc(Nc2ccc(C(=O)OC)cc2)c2ccccc2n1`, 50.6% (active). With `Cc1ccc(S(=O)(=O)N(C)C)cc1NC(=O)CN1c2cccc3cccc(c23)S1(=O)=O`, the protection from H2O2 cell death is 3.5% (inactive). As for `Cc1c(CC(=O)N2CCN(C(=O)C3COc4ccccc4O3)CC2)c(=O)oc2c(O)c(O)ccc12` (stereo not given), the figure is 61.9% (active); as for `C=CCn1c(-c2ccc(Cl)cc2)ccc(C#N)c1=O`, -10% (inactive); as for `O=C(O)Cn1c(Cc2ccccc2)nc2ccccc21`, 11.1% (inactive).

As to `CC(C)c1cc(N=O)cc(C(C)C)c1O`, the protection from H2O2 cell death was -7% (inactive). As for `C/C(=N\NS(=O)(=O)c1ccccc1)c1c(O)cc(C)oc1=O`, the figure is -1% (inactive); as for `Oc1c(Cl)cc(Cl)cc1/C=N/c1ncn[nH]1`, 26.3% (inactive). Take `CCc1ccc(/C=N/NC(=O)c2nnn(-c3nonc3N)c2CN2CCc3ccccc32)cc1`: the protection from H2O2 cell death was -2.2% (inactive). The result for `COc1ccccc1C(=O)C(O)c1ccccc1OC` (stereo not given) reads 1.8% (inactive); that for `Nc1ccc2nc3c(=O)[nH]c(=S)[nH]c3nc2c1`, -6.1% (inactive); that for `COc1ccc(S(=O)(=O)N2CCN(C(=S)NCC3CCCO3)CC2)cc1OC` (stereo not given), -4.4% (inactive).

Take `CN(C)C(CNC(=O)CCCOc1ccccc1)c1ccco1` (stereo not given): the protection from H2O2 cell death was 4.6% (inactive). The result for `O=C(Nc1ccc(C(=O)O)cc1)/C(=C/c1ccc([N+](=O)[O-])cc1)NC(=O)c1ccccc1` reads 4.6% (inactive).

In the case of `COc1ccc(-c2[nH]ncc2/C=N/NC(=O)c2cc(Br)ccc2O)c(OC)c1`, the protection from H2O2 cell death was 3.5% (inactive). As for `Cc1ccc(S(=O)(=O)NCC2CCC(C(=O)N3CCOCC3)CC2)cc1` (stereo not given), the figure is 3.4% (inactive); as for `CNc1nnc(-c2ccco2)s1`, 3.7% (inactive); as for `O=C1OCCC1=COCCCCOC=C1CCOC1=O`, 3% (inactive). `CCOC(=O)N1CCN(C(=O)CN(C2CCCCC2)S(C)(=O)=O)CC1`: the protection from H2O2 cell death is -2.2% (inactive). Turning to `C[C@@H]1CN([C@H](C)CO)S(=O)(=O)c2ccc(C#C[C@@H](C)O)cc2O[C@@H]1CN(C)Cc1ccc(-c2ccccc2)cc1`, the protection from H2O2 cell death was -5.2% (inactive). For `COc1cccc(-c2cnc3c(NC(C)=O)cc(-c4cccc(NC(C)=O)c4)cn23)c1`, the protection from H2O2 cell death was 41.9% (inactive).

Take `CCN(CC)CCCN1C(=O)C(=O)/C(=C(/O)c2c(C)nc3ccccn23)C1c1ccc(C)o1` (stereo not given): the protection from H2O2 cell death was 4.2% (inactive). As for `CCNC(=O)c1sccc1-n1cccc1`, the figure is 5% (inactive); as for `CC(=O)c1cccc(-c2cnc3c(NC=O)cc(-c4ccccc4Oc4ccccc4)cn23)c1`, -13.2% (inactive). The result for `CCOC(=O)c1cnc(-n2nc(C)cc2C)nc1NNc1cc(C)nc(-c2ccccc2)n1` reads 78.5% (active); that for `Cc1ccc(C(=O)C(C)OC(=O)Cc2n[nH]c(=O)c3ccccc23)cc1C` (stereo not given), 12.9% (inactive); that for `O=C(Oc1cccc(N2C(=O)C3C4c5ccccc5C(c5ccccc54)C3C2=O)c1)c1ccco1` (stereo not given), -6.6% (inactive). As for `Cc1ccc(OCC(=O)Nc2ccc3oc(=O)ccc3c2)cc1C`, the figure is 0.6% (inactive); as for `Cn1c2c(c(=O)n(C)c1=O)C(c1cccc([N+](=O)[O-])c1)Nc1ccccc1O2` (stereo not given), 61.2% (active); as for `CCOc1cccc(-c2nnc(SCC(=O)NC3CC3)n2C)c1`, -1.8% (inactive).

As for `COC(=O)[C@H]1[C@H]2C[C@H]3c4[nH]c5ccccc5c4CCN3C[C@@H]2CC[C@@H]1O`, the protection from H2O2 cell death was -2.1% (inactive) and 1% (inactive). As for `CCc1ccc2c(c1)cc(CN(C(=S)Nc1ccccc1Cl)C1CC1)c1nnnn12`, the figure is -3.2% (inactive); as for `Cc1c(C)n2c(SCC(=O)NC3CCCC3)nnc2[nH]c1=O`, 1.3% (inactive). Turning to `CC(C)CNC(=S)NNC(=O)c1ccccc1OC(F)F`, the protection from H2O2 cell death is -3.4% (inactive). Take `O=C(N/N=C/c1sc(N2CCCCC2)nc1-c1cccs1)c1cccnc1`: the protection from H2O2 cell death was 56.3% (active).

As for `O=C(NCC(=O)N(CC1CCCO1)C(C(=O)NC1CCCCC1)c1ccccc1)c1ccco1` (stereo not given), the protection from H2O2 cell death is 2.8% (inactive). The result for `COc1ccc(-c2cc(NC=O)c3ncc(-c4cc(OC)c(OC)c(OC)c4)n3c2)c(OC)c1` reads 17.5% (inactive); that for `CCCC(=O)NC(Nc1ccccc1OC)C(Cl)(Cl)Cl` (stereo not given), 3% (inactive); that for `Cc1nonc1OCCn1nnnc1N`, -1.7% (inactive). The result for `C#Cc1cc(N2CCN(C(=O)c3ccoc3)CC2)n2nc(-c3cccc(Cl)c3)cc2n1` reads 84.5% (active).

On to `CC1=C/C(=N\S(=O)(=O)c2ccccc2)C(C(C)C)=CC1=O`, for which the protection from H2O2 cell death is 63.7% (active).

With `O=C(c1ccc(O)cc1)c1ccc(C(=O)O)c(C(=O)O)c1`, the protection from H2O2 cell death is 5.7% (inactive). As for `Cc1nccn1-c1ccc(NC(=O)[C@H]2O[C@@H](n3cnc4c(N)ncnc43)[C@H](O)[C@@H]2O)cc1`, the figure is 4.5% (inactive); as for `CCc1nc(Nc2ccc3nccnc3c2)c2oc3ccccc3c2n1`, 53.3% (active); as for `O=C(NCCN1C(=O)C2C3C=CC(C3)C2C1=O)Nc1ccccn1` (stereo not given), -2.9% (inactive). The result for `O=C(OCC(=O)N1CCN(c2ccccc2)CC1)c1ccc([N+](=O)[O-])s1` reads -0.2% (inactive). `C[C@H]1Cn2cnc(C(=O)N[C@@H](Cc3c[nH]c4ccccc34)C(=O)OC(C)(C)C)c2C(=O)N1`: the protection from H2O2 cell death was 99.5% (active). Regarding `N=c1ccn(CC(=O)NC(N)=O)c2ccccc12`, the protection from H2O2 cell death is 4.5% (inactive).
